The record followed here is PubChem BioAssay (Tox21).

Unmarked numbers belong to inactive results. Results filed as inconclusive are left out. Active and inactive are the calls of the source. The call rests on the fitted dose curve; in most records, active means well fitted curve in the direction sought with a large enough effect in the repeat runs; inconclusive means weak or mixed curves; inactive means no such curve, though single readings can be large; an effect the other way counts as inactive or inconclusive.

The nature of assay [1]: Human pregnane X receptor (PXR) small molecule agonists, qHTS cell viability counter screen (AID 1346977). Further: nearly all actives have a fitted effect of over 50% in size. The essentials:
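PXR-Luc HepG2, 2,000 cells/well, 5% charcoal-stripped FBS; 5hr settle; cpd 24hr, 37C/5% CO2; CellTiter-Fluor at 23hr, read 1hr later (fluorescence).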

Assay [2] in a line: Caspase-3/7 induction in HepG2 cells by small molecules, qHTS assay (AID 1346978). Further: nearly all actives have a fitted effect of over 15% in size. A digest of the protocol: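 Caspase-3/7 induction was measured by Caspase-Glo 3/7 luminescence (30 min, room temperature) after a 17 hr compound exposure of wild-type HepG2 cells seeded at 2,000 per well and pre-incubated 5 hr.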
Assay [3] is described as follows: Caspase-3/7 induction in CHO-K1 cells by small molecules, qHTS cell viability counter screen (AID 1346979). Further: nearly all actives have a fitted effect of over 35% in size. The essentials:
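Cells (CHO-K1, wild type) are plated at 1,500 per well and incubated 5hr. Test compounds in DMSO are then pinned in, followed by 16hr at 37C and 5% CO2. Viability is read by CellTiter-Fluor fluorescence after 1hr.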
On the technique in general: Quantitative high-throughput screening tests each substance at several concentrations.

A short description of assay [4]: Caspase-3/7 induction in CHO-K1 cells by small molecules, qHTS assay (AID 1346980). Further: nearly all actives have a fitted effect of over 15% in size. A digest of the protocol:
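Luminescent Caspase-Glo 3/7 read (30min, room temperature) quantified apoptosis induction. Cells were wild-type CHO-K1, treated with compound for 17hr at 37 C and 5% CO2.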

Assay [5] is described as follows: Caspase-3/7 induction in HepG2 cells by small molecules, qHTS cell viability counter screen (AID 1346981). Further: series mostly up to about 92 µM; nearly all actives have a fitted effect of over 30% in size. The essentials:
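Viability determined by CellTiter-Fluor fluorescence in HepG2 wells also used for the luminescent Caspase-Glo 3/7 read. Compounds were present for 16 hr at 37 C, 5% CO2 before reagent addition.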

The target in assay [6] is Nuclear receptor subfamily 1 group I member 2 (Homo sapiens) (UniProt O75469). The assay can be described thus: Human pregnane X receptor (PXR) small molecule agonists, qHTS assay (AID 1346982). Further: nearly all actives have a fitted effect of over 35% in size. Further: potency means the concentration at half of the fitted maximal effect. The essentials: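 Compound-induced hPXR transactivation of a CYP3A4 luciferase reporter was scored in HepG2 PXR-Luc cells over 24 hr at 37 C, 5% CO2, by luminescence.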
Assay [7] has as its target Nuclear receptor subfamily 1 group I member 2 (Rattus norvegicus) (UniProt Q9R1A7). The assay can be described thus: Rat pregnane X receptor (rPXR) activation by small molecules, qHTS assay (AID 1346983). Further: nearly all actives have a fitted effect of over 20% in size. As to conditions: rPXR luciferase reporter cells, One-Glo luminescence, 24 h; max activation: hits give high values. A digest of the protocol: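 Luminescent readout (One-Glo luciferase, 30 min room temperature) followed 24 hr compound treatment at 37 C of rPXR cells plated 2,000 per well and preincubated 5hr; qHTS format with compounds delivered in DMSO.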

Assay [8] addresses Nuclear receptor subfamily 1 group I member 2 (Homo sapiens) (UniProt O75469). Nature of the assay: CYP3A4 induction through human pregnane X receptor (PXR) by small molecules, qHTS assay (AID 1346984). Further: nearly all actives have a fitted effect of over 40% in size. The essentials:
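Readings come from a luciferase reporter: DPX-2 cells, which are HepG2 cotransfected with PXR and a CYP3A4-promoter construct, were exposed to test compounds for 24 h at 37C before One-Glo detection.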

The target of assay [9] is Cytochrome P450 2D6 (Homo sapiens) (UniProt P10635). Nature of the assay: Cytochrome P450 Family 2 Subfamily D Member 6 (CYP2D6) small molecule antagonists: luciferase reporter qHTS assay (AID 1671196). Further: nearly all actives have a fitted effect of over 50% in size. Further: potency means the concentration at half of the fitted maximal effect. A digest of the protocol:
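Each well received CYP2D6 with its proluciferin substrate and chemical, sat 10 min, then got NADPH regeneration solution for 1 h at room temperature. Luminescence in RLU served as the activity measure.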
In general terms: Reporter assays use an easily measured gene product as a stand-in for the process of interest.

Assay [10] has as its target Cytochrome P450 2C19 (Homo sapiens) (UniProt P33261). The assay can be described thus: Cytochrome P450 Family 2 Subfamily C Member 19 (CYP2C19) small molecule antagonists: luciferase reporter qHTS assay (AID 1671197). Further: nearly all actives have a fitted effect of over 65% in size. Further: potency means the concentration at half of the fitted maximal effect. A digest of the protocol: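 P450-Glo CYP2C19 screening system; proluciferin substrate; DMSO compound stocks; 10 min RT preincubation; NADPH regeneration, 1 h at 37C; luciferin detection reagent, 20 min RT; luminescence as RLU.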

Assay [11] concerns the target Cytochrome P450 2C9 (Homo sapiens) (UniProt P11712). The assay can be described thus: Cytochrome P450 Family 2 Subfamily C Member 9 (CYP2C9) small molecule antagonists: luciferase reporter qHTS assay (AID 1671198). Further: nearly all actives have a fitted effect of over 50% in size. Further: potency means the concentration at half of the fitted maximal effect. The essentials:
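Enzyme-substrate mix preincubated with compound 10 min at room temperature; reaction started with NADPH regeneration solution, 1 h 37C. Luminescent luciferin product read after 20 min detection reagent.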

The target of assay [12] is Cytochrome P450 1A2 (Homo sapiens) (UniProt P05177). Nature of the assay: Cytochrome P450 Family 1 Subfamily A Member 2 (CYP1A2) small molecule antagonists: luciferase reporter qHTS assay (AID 1671199). Further: nearly all actives have a fitted effect of over 50% in size. Further: potency means the concentration at half of the fitted maximal effect. A digest of the protocol:
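Enzymatic CYP1A2 assay, human, luminescent: 10 min compound–enzyme–substrate preincubation, 1 h NADPH-dependent turnover, 20 min detection step, room temperature throughout. Reduced light indicates lower CYP1A2 activity.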

Assay [13] concerns the target Cytochrome P450 3A4 (Homo sapiens) (UniProt P08684). Nature of the assay: Cytochrome P450 Family 3 Subfamily A Member 4 (CYP3A4) small molecule antagonists: luciferase reporter qHTS assay (AID 1671201). Further: nearly all actives have a fitted effect of over 50% in size. Further: potency means the concentration at half of the fitted maximal effect. A digest of the protocol: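 Compounds in DMSO were pin-transferred onto CYP3A4 enzyme-substrate mix and held 10 min at room temperature. NADPH regenerating solution started the reaction for 1 h; luciferin detection reagent stopped it, and luminescence was read after 20 min.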

The target of assay [14] is Voltage-gated inwardly rectifying potassium channel KCNH2 (Homo sapiens) (UniProt Q12809). The assay can be described thus: Human Ether-a-go-go-Related Gene (hERG) channel small molecule antagonists: fluorescence cell-based qHTS assay (AID 1671200). A digest of the protocol: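 Channel function was assessed by thallium flux. Cells seeded the previous day and kept at 37 C took up FluxOR II dye over 1 h in the dark at room temperature, then sat another 10 min before stimulation.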
On the technique in general: The hERG channel carries a current that helps repolarise heart muscle cells.
On the % scale 0 is the no-effect control and ±100 the full control effect.

Cytochrome P450 3A4 (Homo sapiens), sequence (P08684 whole entry, looked up): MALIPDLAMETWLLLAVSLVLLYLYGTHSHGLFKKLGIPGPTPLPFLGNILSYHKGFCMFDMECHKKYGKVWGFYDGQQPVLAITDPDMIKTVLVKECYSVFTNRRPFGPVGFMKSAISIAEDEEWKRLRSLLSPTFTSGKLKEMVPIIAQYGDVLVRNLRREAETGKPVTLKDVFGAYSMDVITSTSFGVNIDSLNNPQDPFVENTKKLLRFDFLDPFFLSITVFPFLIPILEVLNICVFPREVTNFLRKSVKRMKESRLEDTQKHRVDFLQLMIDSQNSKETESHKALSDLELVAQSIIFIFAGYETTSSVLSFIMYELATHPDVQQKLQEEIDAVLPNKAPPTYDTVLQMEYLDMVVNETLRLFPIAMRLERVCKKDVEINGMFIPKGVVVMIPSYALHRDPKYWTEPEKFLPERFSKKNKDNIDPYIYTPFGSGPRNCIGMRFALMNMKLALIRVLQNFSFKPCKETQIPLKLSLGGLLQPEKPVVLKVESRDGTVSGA
Cytochrome P450 2C19 (Homo sapiens), sequence (P33261 whole entry, looked up): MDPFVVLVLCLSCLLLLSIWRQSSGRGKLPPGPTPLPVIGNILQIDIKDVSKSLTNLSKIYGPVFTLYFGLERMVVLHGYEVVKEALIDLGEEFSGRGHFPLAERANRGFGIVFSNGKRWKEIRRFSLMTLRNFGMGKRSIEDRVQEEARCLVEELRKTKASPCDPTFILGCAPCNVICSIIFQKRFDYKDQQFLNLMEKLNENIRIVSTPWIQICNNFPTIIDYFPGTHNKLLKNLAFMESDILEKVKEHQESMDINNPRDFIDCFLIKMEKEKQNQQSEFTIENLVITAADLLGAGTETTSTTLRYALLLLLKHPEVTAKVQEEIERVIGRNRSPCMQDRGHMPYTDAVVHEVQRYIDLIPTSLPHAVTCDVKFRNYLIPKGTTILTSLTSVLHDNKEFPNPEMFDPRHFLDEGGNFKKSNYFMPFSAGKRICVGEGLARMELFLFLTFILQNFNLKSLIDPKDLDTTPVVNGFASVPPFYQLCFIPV
Cytochrome P450 2C9 (Homo sapiens), sequence (P11712 whole entry, looked up): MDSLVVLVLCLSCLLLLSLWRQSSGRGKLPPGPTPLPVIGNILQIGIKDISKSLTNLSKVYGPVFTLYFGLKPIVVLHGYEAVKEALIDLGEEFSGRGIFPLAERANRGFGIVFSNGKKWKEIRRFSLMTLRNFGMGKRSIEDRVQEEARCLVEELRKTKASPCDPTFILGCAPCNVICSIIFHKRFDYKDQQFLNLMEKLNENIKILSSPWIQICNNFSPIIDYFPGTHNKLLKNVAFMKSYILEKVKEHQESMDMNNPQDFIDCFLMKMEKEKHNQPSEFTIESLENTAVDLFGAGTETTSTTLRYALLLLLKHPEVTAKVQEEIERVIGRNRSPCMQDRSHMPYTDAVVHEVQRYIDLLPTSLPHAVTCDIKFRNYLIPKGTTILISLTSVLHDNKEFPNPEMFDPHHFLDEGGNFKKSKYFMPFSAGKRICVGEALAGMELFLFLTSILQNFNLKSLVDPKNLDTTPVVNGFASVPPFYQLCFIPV
Cytochrome P450 1A2 (Homo sapiens), sequence (P05177 whole entry, looked up): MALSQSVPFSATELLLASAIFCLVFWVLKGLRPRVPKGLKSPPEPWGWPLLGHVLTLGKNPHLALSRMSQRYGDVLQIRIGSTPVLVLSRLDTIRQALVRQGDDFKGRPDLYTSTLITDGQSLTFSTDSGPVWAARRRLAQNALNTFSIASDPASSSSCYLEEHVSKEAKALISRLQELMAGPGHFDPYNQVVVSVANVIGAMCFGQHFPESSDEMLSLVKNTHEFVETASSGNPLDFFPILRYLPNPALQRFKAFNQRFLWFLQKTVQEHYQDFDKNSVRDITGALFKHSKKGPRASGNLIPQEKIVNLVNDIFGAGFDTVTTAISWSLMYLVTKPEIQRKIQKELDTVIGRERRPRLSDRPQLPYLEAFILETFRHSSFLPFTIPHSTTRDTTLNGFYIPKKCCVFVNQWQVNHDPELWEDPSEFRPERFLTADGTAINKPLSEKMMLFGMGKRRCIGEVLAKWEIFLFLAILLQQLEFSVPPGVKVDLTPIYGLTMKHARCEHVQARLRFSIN
Cytochrome P450 2D6 (Homo sapiens), sequence (P10635 whole entry, looked up): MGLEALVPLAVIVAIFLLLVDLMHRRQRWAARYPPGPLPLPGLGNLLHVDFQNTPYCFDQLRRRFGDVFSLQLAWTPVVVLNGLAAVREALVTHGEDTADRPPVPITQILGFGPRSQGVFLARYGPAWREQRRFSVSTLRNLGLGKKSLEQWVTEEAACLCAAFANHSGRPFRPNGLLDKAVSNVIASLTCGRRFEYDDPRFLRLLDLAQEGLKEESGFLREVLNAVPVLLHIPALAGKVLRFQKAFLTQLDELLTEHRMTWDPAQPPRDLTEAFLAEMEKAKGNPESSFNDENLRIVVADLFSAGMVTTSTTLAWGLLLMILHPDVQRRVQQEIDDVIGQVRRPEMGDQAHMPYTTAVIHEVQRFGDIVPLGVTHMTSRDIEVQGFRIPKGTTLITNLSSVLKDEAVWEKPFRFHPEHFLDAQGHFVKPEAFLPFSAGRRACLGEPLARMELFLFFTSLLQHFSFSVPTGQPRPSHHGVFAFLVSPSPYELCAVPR
Voltage-gated inwardly rectifying potassium channel KCNH2 (Homo sapiens), sequence (Q12809 whole entry, looked up): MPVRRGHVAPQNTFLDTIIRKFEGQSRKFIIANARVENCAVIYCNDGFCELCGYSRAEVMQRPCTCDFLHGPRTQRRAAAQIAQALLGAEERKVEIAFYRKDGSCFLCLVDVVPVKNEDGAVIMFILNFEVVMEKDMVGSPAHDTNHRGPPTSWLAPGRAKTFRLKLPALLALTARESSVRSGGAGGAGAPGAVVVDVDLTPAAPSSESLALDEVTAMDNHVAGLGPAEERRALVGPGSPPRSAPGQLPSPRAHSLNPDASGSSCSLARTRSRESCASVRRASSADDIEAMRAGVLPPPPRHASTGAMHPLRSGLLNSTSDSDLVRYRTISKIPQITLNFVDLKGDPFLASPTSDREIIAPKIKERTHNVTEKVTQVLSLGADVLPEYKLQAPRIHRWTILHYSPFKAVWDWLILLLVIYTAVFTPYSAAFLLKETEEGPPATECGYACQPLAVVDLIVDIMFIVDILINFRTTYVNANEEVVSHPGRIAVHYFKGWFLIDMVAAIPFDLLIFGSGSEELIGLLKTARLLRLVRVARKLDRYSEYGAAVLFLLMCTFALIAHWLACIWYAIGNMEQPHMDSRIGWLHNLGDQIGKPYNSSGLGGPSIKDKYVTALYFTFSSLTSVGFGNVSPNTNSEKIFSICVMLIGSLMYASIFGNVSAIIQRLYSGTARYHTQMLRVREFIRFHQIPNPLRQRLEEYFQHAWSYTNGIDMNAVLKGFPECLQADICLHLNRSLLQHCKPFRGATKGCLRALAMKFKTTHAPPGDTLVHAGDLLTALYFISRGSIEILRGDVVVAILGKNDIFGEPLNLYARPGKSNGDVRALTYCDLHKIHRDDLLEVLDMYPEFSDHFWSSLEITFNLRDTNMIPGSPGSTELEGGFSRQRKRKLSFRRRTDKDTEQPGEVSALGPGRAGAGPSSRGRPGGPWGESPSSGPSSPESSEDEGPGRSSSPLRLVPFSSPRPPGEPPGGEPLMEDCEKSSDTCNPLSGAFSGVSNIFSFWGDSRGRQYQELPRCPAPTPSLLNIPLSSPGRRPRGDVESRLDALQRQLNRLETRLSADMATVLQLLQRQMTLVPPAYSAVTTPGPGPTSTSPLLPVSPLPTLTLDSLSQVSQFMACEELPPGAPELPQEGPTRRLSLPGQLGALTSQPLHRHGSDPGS
Nuclear receptor subfamily 1 group I member 2 (Rattus norvegicus), sequence (Q9R1A7 whole entry, looked up): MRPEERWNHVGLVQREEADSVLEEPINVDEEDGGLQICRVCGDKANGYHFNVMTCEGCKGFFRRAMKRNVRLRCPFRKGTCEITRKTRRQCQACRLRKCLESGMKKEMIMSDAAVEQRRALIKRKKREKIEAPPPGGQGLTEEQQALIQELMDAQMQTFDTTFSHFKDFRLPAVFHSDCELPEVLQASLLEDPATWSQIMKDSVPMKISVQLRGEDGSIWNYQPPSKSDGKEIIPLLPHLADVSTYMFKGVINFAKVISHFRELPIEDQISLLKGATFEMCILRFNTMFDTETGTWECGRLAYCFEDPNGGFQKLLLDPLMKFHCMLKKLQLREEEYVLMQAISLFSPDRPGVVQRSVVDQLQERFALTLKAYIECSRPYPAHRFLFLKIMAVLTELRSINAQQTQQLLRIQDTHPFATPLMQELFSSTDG
Nuclear receptor subfamily 1 group I member 2 (Homo sapiens), sequence (O75469 whole entry, looked up): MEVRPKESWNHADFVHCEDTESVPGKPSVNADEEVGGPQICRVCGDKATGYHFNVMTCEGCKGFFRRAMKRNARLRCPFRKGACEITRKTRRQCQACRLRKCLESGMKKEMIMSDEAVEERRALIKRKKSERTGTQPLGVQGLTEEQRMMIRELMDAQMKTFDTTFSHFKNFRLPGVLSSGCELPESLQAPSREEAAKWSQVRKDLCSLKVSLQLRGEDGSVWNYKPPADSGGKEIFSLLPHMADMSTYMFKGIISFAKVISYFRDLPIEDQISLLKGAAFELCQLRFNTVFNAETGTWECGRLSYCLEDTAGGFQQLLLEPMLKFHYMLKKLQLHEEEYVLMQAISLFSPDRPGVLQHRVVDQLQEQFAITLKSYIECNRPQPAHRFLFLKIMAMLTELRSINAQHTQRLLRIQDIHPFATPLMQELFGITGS

Turning to `COc1ccc(C(=O)c2ccc(C)cc2)c(O)c1`, the Potency entry in assay [1], in [2], in assay [3], in assay [4], in [5] and in assay [8] was “inactive” each time. Further, in [13], the Potency entry was “inactive”. In addition, the Potency was 11 µM (active) in assay [6]; 40.4 µM (active) in [9]; 5.08 µM (active) in assay [10]; 22.7 µM (active) in assay [11]; 20.2 µM (active) in assay [12]. For the same molecule, the max activation in assay [7] was -1.42%.

Consider `CC(COc1ccccc1)NC(C)C(O)c1ccc(O)cc1` (centres undefined), for which the Potency result in [1], in assay [2], in assay [3], in assay [4], in [5] and in [8] was “inactive” each time. Further, the Potency entry in assay [14] and in assay [13] was “inactive” throughout. The Potency is 23.7 µM (active) in [6]; 0.55 µM (active) in assay [9]; 8.71 µM (active) in [10]; 15.5 µM (active) in assay [11]; 17.4 µM (active) in assay [12]. In addition, the max activation in [7] is 3.54%.

On to `CCOC(C)OCC`, for which the Potency result in [1], in assay [2], in [3], in assay [4], in assay [5] and in assay [6] was “inactive” each time. Moreover, the Potency entry in assay [8], in assay [9], in [11], in assay [12], in [14] and in [13] was “inactive” throughout. The max activation in [7] was -4.85%. In addition, in assay [10], the Potency is 69 µM (active).

On to `C/C(=C(\CCO)SS/C(CCO)=C(\C)N(C=O)Cc1cnc(C)nc1N)N(C=O)Cc1cnc(C)nc1N`, for which the Potency result in assay [1], in [2], in [3], in assay [4], in assay [5] and in [6] was “inactive” throughout. Moreover, the Potency result in assay [8], in [9], in assay [10], in assay [11] and in [12] was “inactive” each time. The max activation in assay [7] is -1.12%.

In the case of `CCCCCCCCC(=O)OCC(C)OC(=O)CCCCCCCC` (centres undefined), the Potency entry in [1], in [2], in assay [3], in [4], in [5] and in [6] was “inactive” in each case. In addition, the Potency result in [9] was “inactive”. Further, the Potency in [10] is 83.4 µM (active); in assay [11] it was 59.1 µM (active).

`CCC(CC)C(=O)O`: the Potency entry in assay [1], in [2], in assay [3], in assay [4], in [5] and in [6] was “inactive” each time. The Potency result in [9], in assay [10], in assay [11], in assay [12] and in [13] was “inactive” each time.

Turning to `NCCOCCOCCN`, the Potency entry in assay [1], in assay [2], in assay [3], in assay [4], in assay [5] and in [6] was “inactive” each time. For the same molecule, the Potency result in assay [10], in assay [11], in [14] and in [13] was “inactive” throughout. Further, the Potency in assay [9] is 25.2 µM (active).

Consider `COc1cc(C)c(Cc2cnc(N)nc2N)cc1OC`, for which the Potency entry in assay [1], in assay [2], in assay [3], in assay [4], in [5] and in assay [6] was “inactive” each time. Further, the Potency entry in assay [8], in assay [9], in assay [10], in [11], in [14] and in [13] was “inactive” each time. In addition, in assay [7], the max activation was -0.291%.

For the molecule `SCCOCCOCCS`, the Potency entry in assay [1], in [2], in assay [3], in assay [4], in [5] and in assay [9] was “inactive” each time. Besides, the Potency entry in assay [14] is “inactive”. In addition, the Potency in assay [6] was 4.86 µM (active); in assay [10] it was 10 µM (active); in [11], 35.6 µM (active); in assay [12] it was 22.4 µM (active); in assay [13], 17.8 µM (active).
